{
  "source": "the supplement of paper PMC4022240",
  "binders": {"B1": {"name": "H3 5-17 Q T A Rme K S Tph G G K A P R (peptide)", "chain": "QTARKSTGGKAPR"}, "B2": {"name": "H3 5-17 Q T A Rme Kme3 S T G G K A P R (peptide)", "chain": "QTARKSTGGKAPR"}, "B3": {"name": "H3 5-17 Q T A Rme2a Kac S T G G K A P R (peptide)", "chain": "QTARKSTGGKAPR"}, "B4": {"name": "H3 5-17 Q T A Rme2s K Sph T G G K A P R (peptide)", "chain": "QTARKSTGGKAPR"}, "B5": {"name": "H3 5-17 Q T A Rme2s Kac S T G G K A P R (peptide)", "chain": "QTARKSTGGKAPR"}},
  "experiment_in_all_cases": "peptide microarray binding signal (635 nm), min-max normalized on array (fraction of array maximum); higher = stronger binding",
  "details_in_all_cases": "peptide region: H3 5-17",
  "key": {"[1]": {"molecular_target": "T1, HaloTag-ATRX ADD domain (163-292)", "T1 chain": "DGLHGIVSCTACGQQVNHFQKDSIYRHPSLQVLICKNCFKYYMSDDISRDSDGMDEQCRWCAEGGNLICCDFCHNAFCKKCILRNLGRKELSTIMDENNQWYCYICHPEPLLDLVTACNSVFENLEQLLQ", "how_it_was_run": "(§1)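 Triplicate spots of histone 13-mer peptide–cellulose conjugates with a Cy3 tracer were printed on nitrocellulose and probed for 1 h at 4°C with biotin-labelled HaloTag reader fusions (10 nM to 1 μM) plus streptavidin-Alexa Fluor 647 or rabbit histone antibodies (1:10,000 to 1:2,000) plus anti-rabbit Alexa 647. An Axon GenePix 4000B read the 635 nm channel. Binding signal is the spot-triplicate mean intensity after min-max scaling within each library.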"}, "[2]": {"molecular_target": "HaloTag-ING2 PHD (mouse Ing2 200-280)", "how_it_was_run": "as §1"}, "[3]": {"molecular_target": "anti-H3K4me3 antibody ab8580", "how_it_was_run": "as §1"}, "[4]": {"molecular_target": "anti-H3K9me3 antibody ab8898", "how_it_was_run": "as §1"}, "[5]": {"details": "peptide modifications: H3R8me1 H3T11ph, binder concentration: 1:2,000 dilution"}, "[6]": {"details": "peptide modifications: H3R8me1 H3T11ph, binder concentration: 1:10,000 dilution"}, "[7]": {"details": "peptide modifications: H3R8me1 H3K9me3, binder concentration: 1:2,000 dilution"}, "[8]": {"details": "peptide modifications: H3R8me1 H3K9me3, binder concentration: 1:10,000 dilution"}, "[9]": {"details": "peptide modifications: H3R8me2a H3K9ac, binder concentration: 1:2,000 dilution"}, "[10]": {"details": "peptide modifications: H3R8me2a H3K9ac, binder concentration: 1:10,000 dilution"}, "[11]": {"details": "peptide modifications: H3R8me2s H3S10ph, binder concentration: 1:2,000 dilution"}, "[12]": {"details": "peptide modifications: H3R8me2s H3S10ph, binder concentration: 1:10,000 dilution"}, "[13]": {"details": "peptide modifications: H3R8me2s H3K9ac, binder concentration: 1:2,000 dilution"}, "[14]": {"details": "peptide modifications: H3R8me2s H3K9ac, binder concentration: 1:10,000 dilution"}},
  "note": "± gives the standard deviation.",
  "data": [
    {"binder": "B1", "values": [
      {"measurement": "peptide microarray binding signal", "setting": "[1]; peptide modifications: H3R8me1 H3T11ph, binder concentration: 50 nM", "result": "0.00818 ± 0.0006"},
      {"measurement": "peptide microarray binding signal", "setting": "[1]; peptide modifications: H3R8me1 H3T11ph, binder concentration: 500 nM", "result": "0.017 ± 0.0013"},
      {"measurement": "peptide microarray binding signal", "setting": "[2]; peptide modifications: H3R8me1 H3T11ph, binder concentration: 10 nM", "result": "0.0191 ± 0.0015"},
      {"measurement": "peptide microarray binding signal", "setting": "[2]; peptide modifications: H3R8me1 H3T11ph, binder concentration: 100 nM", "result": "0.042 ± 0.0045"},
      {"measurement": "peptide microarray binding signal", "setting": "[3]; [5]", "result": "0.00244 ± 0.00022"},
      {"measurement": "peptide microarray binding signal", "setting": "[3]; [6]", "result": "0.00428 ± 0.00027"},
      {"measurement": "peptide microarray binding signal", "setting": "[4]; [5]", "result": "0.0103 ± 0.012"},
      {"measurement": "peptide microarray binding signal", "setting": "[4]; [6]", "result": "0.012 ± 0.01"}
    ]},
    {"binder": "B2", "values": [
      {"measurement": "peptide microarray binding signal", "setting": "[1]; peptide modifications: H3R8me1 H3K9me3, binder concentration: 50 nM", "result": "0.00652 ± 0.00076"},
      {"measurement": "peptide microarray binding signal", "setting": "[1]; peptide modifications: H3R8me1 H3K9me3, binder concentration: 500 nM", "result": "0.0104 ± 0.0013"},
      {"measurement": "peptide microarray binding signal", "setting": "[2]; peptide modifications: H3R8me1 H3K9me3, binder concentration: 10 nM", "result": "0.0116 ± 0.00032"},
      {"measurement": "peptide microarray binding signal", "setting": "[2]; peptide modifications: H3R8me1 H3K9me3, binder concentration: 100 nM", "result": "0.0168 ± 0.002"},
      {"measurement": "peptide microarray binding signal", "setting": "[3]; [7]", "result": "0.0438 ± 0.013"},
      {"measurement": "peptide microarray binding signal", "setting": "[3]; [8]", "result": "0.0394 ± 0.0046"},
      {"measurement": "peptide microarray binding signal", "setting": "[4]; [7]", "result": "0.185 ± 0.023"},
      {"measurement": "peptide microarray binding signal", "setting": "[4]; [8]", "result": "0.243 ± 0.0063"}
    ]},
    {"binder": "B3", "values": [
      {"measurement": "peptide microarray binding signal", "setting": "[1]; peptide modifications: H3R8me2a H3K9ac, binder concentration: 50 nM", "result": "0.00423 ± 6.5e-05"},
      {"measurement": "peptide microarray binding signal", "setting": "[1]; peptide modifications: H3R8me2a H3K9ac, binder concentration: 500 nM", "result": "0.003 ± 4.1e-05"},
      {"measurement": "peptide microarray binding signal", "setting": "[2]; peptide modifications: H3R8me2a H3K9ac, binder concentration: 10 nM", "result": 0.00651},
      {"measurement": "peptide microarray binding signal", "setting": "[2]; peptide modifications: H3R8me2a H3K9ac, binder concentration: 100 nM", "result": "0.00765 ± 0.00019"},
      {"measurement": "peptide microarray binding signal", "setting": "[3]; [9]", "result": "0.00208 ± 6e-05"},
      {"measurement": "peptide microarray binding signal", "setting": "[3]; [10]", "result": "0.00217 ± 5.2e-05"},
      {"measurement": "peptide microarray binding signal", "setting": "[4]; [9]", "result": "0.00403 ± 0.00054"},
      {"measurement": "peptide microarray binding signal", "setting": "[4]; [10]", "result": "0.00427 ± 9.8e-05"}
    ]},
    {"binder": "B4", "values": [
      {"measurement": "peptide microarray binding signal", "setting": "[1]; peptide modifications: H3R8me2s H3S10ph, binder concentration: 50 nM", "result": "0.00683 ± 0.0003"},
      {"measurement": "peptide microarray binding signal", "setting": "[1]; peptide modifications: H3R8me2s H3S10ph, binder concentration: 500 nM", "result": "0.0161 ± 0.0014"},
      {"measurement": "peptide microarray binding signal", "setting": "[2]; peptide modifications: H3R8me2s H3S10ph, binder concentration: 10 nM", "result": "0.0274 ± 0.00033"},
      {"measurement": "peptide microarray binding signal", "setting": "[2]; peptide modifications: H3R8me2s H3S10ph, binder concentration: 100 nM", "result": "0.0477 ± 0.0078"},
      {"measurement": "peptide microarray binding signal", "setting": "[3]; [11]", "result": "0.00423 ± 0.00039"},
      {"measurement": "peptide microarray binding signal", "setting": "[3]; [12]", "result": "0.00548 ± 0.00014"},
      {"measurement": "peptide microarray binding signal", "setting": "[4]; [11]", "result": "0.00403 ± 0.0009"},
      {"measurement": "peptide microarray binding signal", "setting": "[4]; [12]", "result": "0.00363 ± 0.00015"}
    ]},
    {"binder": "B5", "values": [
      {"measurement": "peptide microarray binding signal", "setting": "[1]; peptide modifications: H3R8me2s H3K9ac, binder concentration: 50 nM", "result": "0.0102 ± 0.00014"},
      {"measurement": "peptide microarray binding signal", "setting": "[1]; peptide modifications: H3R8me2s H3K9ac, binder concentration: 500 nM", "result": "0.0189 ± 0.00053"},
      {"measurement": "peptide microarray binding signal", "setting": "[2]; peptide modifications: H3R8me2s H3K9ac, binder concentration: 10 nM", "result": "0.0344 ± 0.0018"},
      {"measurement": "peptide microarray binding signal", "setting": "[2]; peptide modifications: H3R8me2s H3K9ac, binder concentration: 100 nM", "result": "0.064 ± 0.0047"},
      {"measurement": "peptide microarray binding signal", "setting": "[3]; [13]", "result": "0.0111 ± 0.0022"},
      {"measurement": "peptide microarray binding signal", "setting": "[3]; [14]", "result": "0.0146 ± 0.00068"},
      {"measurement": "peptide microarray binding signal", "setting": "[4]; [13]", "result": "0.011 ± 0.00081"},
      {"measurement": "peptide microarray binding signal", "setting": "[4]; [14]", "result": "0.00899 ± 0.0016"}
    ]}
  ]
}
